RORg inh = blocks mouse ROR gamma transcriptional activity; Drosophila S2 Gal4-RORgamma UAS-luciferase reporter, 20 h; Potency, µM (titrated, usually from 53.6 µM), inactives show at the highest dose activity change, negative = inhibition, usual class: inhibitors; 310,000 compounds, 5.4% hits; AID 2551; also: nearly all actives have a fitted effect of over 60% in size
Target sequence (P51450 whole entry, looked up, the tested form may be a part): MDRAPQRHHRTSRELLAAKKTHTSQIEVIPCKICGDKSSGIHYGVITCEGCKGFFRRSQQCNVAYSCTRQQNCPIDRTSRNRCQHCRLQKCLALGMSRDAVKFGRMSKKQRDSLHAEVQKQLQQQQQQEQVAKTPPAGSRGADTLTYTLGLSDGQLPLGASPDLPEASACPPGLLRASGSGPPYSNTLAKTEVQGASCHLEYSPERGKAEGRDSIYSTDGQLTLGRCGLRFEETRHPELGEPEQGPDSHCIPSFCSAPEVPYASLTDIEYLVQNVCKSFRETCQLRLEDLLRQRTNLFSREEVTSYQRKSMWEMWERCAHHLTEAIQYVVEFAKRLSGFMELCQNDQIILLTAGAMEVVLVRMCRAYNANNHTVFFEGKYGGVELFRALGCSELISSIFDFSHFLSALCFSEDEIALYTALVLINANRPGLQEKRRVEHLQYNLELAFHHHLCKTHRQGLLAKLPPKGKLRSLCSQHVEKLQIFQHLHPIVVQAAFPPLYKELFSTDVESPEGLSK
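ROR gamma transcriptional activity was tracked as Gal4-UAS luciferase output in stably transfected Drosophila Schneider cells, with compound added 1 hr before 700 uM copper sulfate induction and a 20 hr ambient-temperature incubation.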
Tau fluor counter = counter-screen for tau fibril formation inhibitors; tau K18 P301L Alexa594 fluorescence, heparin fibrillization; Potency, µM (series often up to 57.7 µM), inactives show at the top dose activity change, negative = decrease; 280,000 compounds, 0.93% hits; AID 1463; also: nearly all actives have a fitted effect of over 55% in size
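Human K18 P301L tau (15 uM unlabeled plus 0.24 uM Alexa 594-labeled, final) in 100 mM sodium acetate pH 7 was mixed with compound and 20 uM heparin and incubated 6 hr at 37 C.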
Tau fibril ThT = blocks human tau fibril formation measured by thioflavin T; AID 1460; 270,000 compounds, 2.1% hits; P10636; recombinant tau K18 P301L (four-repeat tau fragment), heparin-induced fibrillization, ThT fluorescence; Potency, µM (titrated, usually from 57.4 µM), inactives show at the highest dose activity, negative = inhibition, actives largely listed as inhibitors; also: nearly all actives have a fitted effect of over 55% in size
Target sequence (P10636 561-689 P618L limits assumed): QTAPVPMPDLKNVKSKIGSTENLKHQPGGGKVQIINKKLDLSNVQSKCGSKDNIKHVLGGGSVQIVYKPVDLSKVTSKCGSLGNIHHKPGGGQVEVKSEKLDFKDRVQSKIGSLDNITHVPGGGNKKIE
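Aggregation was driven by heparin (20 uM final) acting on recombinant tau […] bearing P301L in 100 mM sodium acetate pH 7; fibrils were detected with Thioflavin T.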
Gal4-VP16 FLuc = counter-screen for ROR gamma inhibitors: Gal4-VP16 reporter. Drosophila S2 Gal4-VP16 UAS-luciferase, luminescence, 20 h. 310,000 compounds, 3.5% hits. AID 2546. Potency, µM (top dose mostly 53.6 µM), without a hit: top-dose activity, negative = inhibition, usual class: inhibitors;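 also: Gal4-VP16 expression switched on by copper sulfate through the metallothionein promoter; nearly all actives have a fitted effect of over 50% in size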
Tau FP inhib = blocks human tau fibril formation measured by polarization | 280,000 compounds, 0.39% hits | P10636 | K18 P301L tau heparin fibrillization, Alexa594 FP, 6 h | Potency, µM (titrated, usually from 57.7 µM), without a hit: at the top dose activity, negative = inhibition, most hits filed as inhibitors; also: nearly all actives have a fitted effect of over 55% in size
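Quantitative HTS format: compounds meet 15 uM recombinant K18 P301L tau and Alexa 594-tau tracer in 100 mM sodium acetate pH 7; 20 uM heparin triggers fibrillization at 37 C over 6 hr; FP gives the signal.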
* hit, by the source's call; ? = inconclusive; · = no result shown; [ ] = remark or other dose. Only some compounds are listed: those with a hit (about 7.3% of all), similar ones and a draw of the others. Calls follow the shape of the dose curve; as a rule, active = well fitted curve in the direction sought with a large enough effect; inconclusive = small, poorly fitted or top-dose-only effect, or another doubt; inactive = no such curve, though single readings can be large; an effect the other way counts as inactive or inconclusive. % is scaled to controls: 0 for no effect and ±100 for the full control effect; potency is read from the fitted curve at half-maximal effect.

SMILES	RORg inh	Tau fluor counter	Tau fibril ThT	Gal4-VP16 FLuc	Tau FP inhib
Cc1ccccc1NC(=O)/C=C/c1cccs1	?	-5%	-6%	?	4%
Cc1ccc(S(=O)(=O)NC(=S)NC2CCCCC2)cc1	3.2µM*	-9%	-7%	14µM*	-7%
O=c1oc2c(CN3CCOCC3)c(O)ccc2c2c1CCCC2	20%	-1%	-5%	10%	3%
CCN(CC)CCn1c(=S)[nH]c2cc3c(cc2c1=O)OCO3	-41%	-3%	-6%	-3%	0%
CCC(CC)c1nc(C(N)=O)c2[nH]c(=O)n(-c3ccc(OC)c(OC)c3)c2n1	3%	·	·	-15%	·
CCNC(=S)NS(=O)(=O)c1ccc(Cl)cc1	22µM*	-2%	-3%	3%[0.365 µM]	-3%
COc1ccccc1[C@H]1C(c2ccc(F)cc2)=NN(c2ccccc2)[C@@H]1CO	1%	?	?	-10%	?
COc1ccccc1/C=C1\CCCC2=C1Nc1nnnn1C2c1ccccc1OC (centres undefined)	?	15%	?	14µM*	-2%
COc1ccccc1C(=O)NCCC(=O)Nc1cccnc1	-4%	-4%	-4%	-14%	-1%
COc1cccc(C(=O)Nc2ccc(Cl)c(-c3nc4ccccc4[nH]3)c2)c1	·	?	?	·	25µM*
CC1CCC/C=C/C(=O)c2c(O)cc(O)cc2CC(=O)O1 (centres undefined)	?	-5%	?	22µM*	-5%
COc1cccc(-c2nnc(NC(=O)c3ccc4ncsc4c3)o2)c1	0.56µM*	-13%	?	0.56µM*	3%
Cc1cc(C)cc(C(=O)Nc2c3c(nn2-c2ccccc2C)CS(=O)(=O)C3)c1	·	-9%	-3%	·	-5%
Cc1cc(N/N=C/c2ccc(F)cc2)nc(-n2nc(C)cc2C)n1	0.079µM*	-26%	-9%	0.32µM*	-3%
CC(C)(C)c1ccc(-c2noc(CCC(=O)NCc3ccco3)n2)cc1	0.32µM*	-13%	-11%	4µM*	-1%
C=CCN1C(=O)/C(=C/c2ccc(OC)cc2)S/C1=N/c1nccs1	5µM*	-16%	-3%	-25%	-8%
CC1CCc2c(C(=O)Nc3nccs3)csc2C1 (centres undefined)	3.5µM*	-15%	-6%	8.9µM*	2%
CCc1cc(C(=O)c2ccc(OC)cc2)c(NC(=O)CN2CCCCC2)s1	7.1µM*	-21%	-14%	-24%	-15%
O=[N+]([O-])c1cc(S(=O)(=O)C(F)(F)F)ccc1Sc1nc2ccccc2s1	7.9µM*	13µM*[quencher]	16µM*	6.3µM*	-13%
N#Cc1c(/N=C/c2cc3ccccc3s2)sc2c1CCC2	27%	-7%	1.3µM*	3%	-1%
O=[N+]([O-])c1nn(-c2ccc3c(c2)OCCO3)n(O)c1=Nc1ccc(Cl)cc1	?	?	14µM*	-22%	?
COCCn1c(C)cc(C(=O)CSc2nc(C)c(C)c(C)n2)c1C	7%	-14%	-17%	1%	0%
CCOc1ccccc1CNC(=O)C1CCN(S(=O)(=O)c2cccc3nonc23)CC1	·	2%	12%	·	3%
CCCCCC(=O)NNC(=S)NC(=O)c1ccccc1[N+](=O)[O-]	?	12%[2.34 µM]	0%	-11%	9%
C=C(C)CNC(=S)NNC(=O)c1cc(C)oc1C	?	-4%	-6%	-12%	9%
SMILES	RORg inh	Tau fluor counter	Tau fibril ThT	Gal4-VP16 FLuc	Tau FP inhib
CCCCNC(=O)CCn1c(=O)c2ccccc2n(CC(=O)NCCc2ccc(OC)c(OC)c2)c1=O	-35%	1%	0%	-9%	7%
CCCCC1=CC2=C(c3ccco3)C(=O)C(C)(OC(=O)c3ccc(Cl)nc3)C(=O)C2=CO1 (centres undefined)	9%	-7%	-13%	-3%	5%
N#CC1=C(N)Oc2n[nH]c(-c3ccccc3)c2C1c1cccnc1 (centres undefined)	2%	-14%	?	6%	-11%
Cc1ccc(CNC(=O)CN2C(=O)COc3ccc(S(=O)(=O)N4CCC(C)CC4)cc32)cc1	·	-23%	-2%	·	6%
Nc1ccc2nc(-c3cccc(-c4nc5ccc(N)cc5[nH]4)c3)[nH]c2c1	17%	·	·	-4%	·
COc1ccc(CCNC(=O)c2ccc(CNc3nc(=S)[nH]c4ccccc34)cc2)cc1OC	-12%	-9%	-1%	4%	?
Cc1c(C(=O)Nc2ccc(-c3nc4cc(Cl)ccc4o3)cc2)oc2ccccc12	·	3%	-10%	·	-8%
O=c1c(C/C=C/c2ccccc2)c(O)ccn1Cc1cccc(Cl)c1	22%	-26%	2%	-4%	?
Cc1ccc(O)c(C=Nc2ccc3[nH]ncc3c2)c1	-7%	-22%	?	?	?
Cc1cc(C)n(CC(=O)N/N=C/c2cc([N+](=O)[O-])ccc2O)n1	2.8µM*	0%	8%	2.8µM*	7%
COc1ccc(-c2csc(C)n2)cc1	27%	1%	-11%	?	6%
CC1CCN(S(=O)(=O)c2ccc3c(c2)CCN3C(=O)Nc2ccc(Br)cc2F)CC1	·	-12%	7%	·	-17%
O=S(=O)(Nc1cccc(Cl)c1)c1ccc2[nH]c3c(c2c1)CCCCCC3	·	8.9µM*[quencher]	-10%	·	?
NC(=O)c1ccc(NC(=O)COc2cccc3ccccc23)cc1	-2%	·	·	-1%	·
Fc1ccccc1-c1nc(-c2ccccc2)oc1NC1CCCCC1	1%	4%	?	-13%	5%
CCC(NC(=O)C1(C)CC1(Br)Br)c1ccc(C)cc1 (centres undefined)	-15%	-2%	0%	-1%	-2%
CCc1ccc(OCC(=O)Nc2ccc3oc(=O)ccc3c2)cc1	-1%	·	·	1%	·
O=C(CSc1nc2ccccc2s1)NNC(=S)Nc1ccc(Br)cc1	0.89µM*	?	?	?	2%
CCOc1ccc(NC(=O)c2sc3nc(-c4ccc(OC)cc4)cn3c2C)cc1	·	4%	?	·	2%
COC(=O)c1ccc(NC(=O)c2cc(-c3ccccn3)nc3ccccc23)cc1	-15%	-11%	-9%	-7%	-5%
C/C(=N\NC(=O)C1COc2ccccc2O1)c1ccc(C)o1 (centres undefined)	-9%	-9%	?	7%	6%
CC(=O)OCC1OC(C#Cc2ccc(F)cc2F)C=CC1OC(C)=O (centres undefined)	?	-13%[11.6 µM]	?	?	?
CS(=O)(=O)c1ccc(Sc2nc3ccccc3s2)c([N+](=O)[O-])c1	11µM*	?	?	10µM*	10%
O=S(=O)(Nc1ccc(-n2cccc2)cc1)c1ccc(Cl)c(Cl)c1	-26%	?	-9%	-28%	14µM*
Nc1n[nH]c(=S)n1-c1ccc(Cl)cc1	-9%	-20%	?	-19%	?
CN(C)S(=O)(=O)c1cccc(NC(=S)NN=C(Cc2ccccc2)Cc2ccccc2)c1	13µM*	-17%	-17%	?	7%
O=C(CCC(=O)N1CCOCC1)NCCc1ccc(Cl)cc1Cl	6.3µM*	·	·	-12%	·
COc1ccc(NC(=O)C/C(C)=N/NC(=O)c2cccs2)c([N+](=O)[O-])c1	20µM*	·	·	18µM*	·

Screening data as filed in PubChem BioAssay.
